Results from PubChem BioAssay (NCI).
About 83,000 compounds went through this panel and 20% of them were active in at least one assay; those are over-represented in the sample as a whole.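 Results are percent growth after 48 hours of single-concentration exposure. 100 means growth as in untreated cells, lower positive values show inhibition; negative values down to -100 show cell death.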 Values without a mark were called inactive. Calls of active or inactive are those of the source. The calls were made as follows: active = growth percent below 10; inactive = the rest.

Tested on: HL-60(TB) leukemia
Experiment: NCI-60 one-dose screen, 48 h (100 = growth as untreated, 0 = no growth, -100 = all killed)
Conditions: 10 µM unless noted

Question: `CCO/C=N/C1=C(C#N)C(c2ccc(Cl)cc2)c2sc3c(CC)cccc3c2O1` (configuration not stated) was tested. Which growth did it give?
Answer: -0.966% (active)

Question: `CCN(CC)Cc1c(-c2cccc(OC(F)(F)F)c2)[nH]c2ccc(N3CCCC3)cc2c1=O` was tested. Which growth did it give?
Answer: 72.9%

Question: For `CCN1C(=O)N(CC)C2SC(N/N=C/c3cccs3)=NC21` (configuration not stated), which growth is on record?
Answer: 1.27% (active)

Question: For `CCCCCCNC(=O)Oc1ccc(/C(=C(/C)c2ccccc2)c2ccc(OCCN(C)C)cc2)cc1`, which growth is on record?
Answer: 23.2%

Question: For `O=C(N/N=C/c1ccc([N+](=O)[O-])o1)c1[nH]c2ccc(Br)cc2c1-c1ccccc1`, which growth is on record?
Answer: -42.1% (active)

Question: For `Cn1c(SCC(=O)c2cccs2)nc2ccccc2c1=O`, which growth is on record?
Answer: 91.8%

Question: With `CCCn1cnc2c(c1=N)C(c1ccc(Cl)cc1)c1sc3c(C)cccc3c1O2` (configuration not stated) as the molecule, how does the growth read?
Answer: -20% (active)

Question: For `CC(=O)NC(C)(C)C(=O)N[C@@H](C)C(=O)NC(C)(C)C(=O)N[C@@H](C)C(=O)NC(C)(C)C(=O)N[C@@H](C)C(=O)N[C@@H](CCC(N)=O)C(=O)NC(C)(C)C(=O)N[C@H](C(=O)NC(C)(C)C(=O)NCC(=O)N[C@@H](CC(C)C)C(=O)NC(C)(C)C(=O)N1CCC[C@H]1C(=O)N[C@H](C(=O)NC(C)(C)C(=O)NC(C)(C)C(=O)N[C@@H](CCC(N)=O)C(=O)N[C@@H](CCC(N)=O)C(=O)N[C@H](CO)CC1CCCCC1)C(C)C)C(C)C`, which growth is on record?
Answer: 10.3% [5 µM]

Question: With `O=C(Nc1ccc(F)c(F)c1)c1cc(-c2ccc(F)cc2F)ccc1O` as the molecule, how does the growth read?
Answer: -30.8% (active)

Question: With `O=C(Nc1ccc(-c2nc(-c3cccc(O)c3)c(-c3ccnc(Br)c3)[nH]2)cc1)c1ccccc1` as the molecule, how does the growth read?
Answer: -53.1% (active)

Question: How did the growth turn out when `N/C(=N\c1nc2c(Br)cccc2s1)C(Br)Br` was run?
Answer: 7% (active)

Question: With `CN(C)c1ccc(-c2cc(-c3c[nH]c4ccccc34)nc(N)c2C#N)cc1` as the molecule, how does the growth read?
Answer: 20.6%

Question: With `NS(=O)(=O)c1ccc(Nc2nc(SCc3ccccc3)nc3ccccc23)cc1` as the molecule, how does the growth read?
Answer: 60.5%

Question: How did the growth turn out when `C#C[C@]1(O)CC[C@H]2[C@@H]3CC=C4c5sc(Nc6ncccc6C)nc5CC[C@]4(C)[C@H]3CC[C@@]21C` was run?
Answer: -29.6% (active)

Question: Which growth does the source give for `Cc1ccc(-c2cc(-c3ccc(N(C)C)cc3)n3c(n2)nc2ccccc23)cc1` here?
Answer: 67.1%

Question: For `COc1ccc(-c2nc3ccc(-c4nnc(SCC(=O)Nc5ccc(C(=O)/C=C/c6ccc(Cl)cc6)cc5)o4)cc3[nH]2)cc1`, which growth is on record?
Answer: 94.1%

Question: `O=[N+]([O-])c1ccc(NC(=S)NNC(=S)Nc2ccc(Br)cc2)cc1` was tested. Which growth did it give?
Answer: 93.1%

Question: With `CCCCCc1ccc(S(=O)(=O)Nc2cc(-c3csc(NC(=O)CN4CCN(C)CC4)n3)ccc2N2CCN(C)CC2)cc1` as the molecule, how does the growth read?
Answer: -48.8% (active)

Question: `C#Cc1nc(C2=C(C)C(OC(=O)CCC(=O)O)CC2)cs1` (configuration not stated) was tested. Which growth did it give?
Answer: 101%

Question: Which growth does the source give for `CCC(CC)n1c(=O)c(SC2=NC3C(NN2)N(CC)C(=O)N3CC)c(C(=O)O)c2ccccc21` (configuration not stated) here?
Answer: 0.469% (active)

Question: Which growth does the source give for `CC(C)NC(=O)c1cc(-c2ccc(NC(=O)Nc3ccc(F)cc3)cc2)nc2cccnc12` here?
Answer: 105%

Question: Which growth does the source give for `CN1CCN(c2ccc(Nc3nc(NCCNS(=O)(=O)c4ccc5ccccc5c4)c4sccc4n3)cc2)CC1` here?
Answer: -29.5% (active)

Question: `C#C[C@]1(O)CC[C@H]2[C@@H]3CC=C4c5sc(Nc6cc(Cl)ccn6)nc5CC[C@]4(C)[C@H]3CC[C@@]21C` was tested. Which growth did it give?
Answer: 2.68% (active)

Question: Which growth does the source give for `Cc1cn(-c2cc(NC(=O)c3cncc(C#Cc4cnc5ccc(OCCCS(C)(=O)=O)nn45)c3)cc(C(F)(F)F)c2)cn1` here?
Answer: -6.15% (active)

Question: With `CC1=C2C(=C[C@@](C)(COS(N)(=O)=O)[C@@H]2O)C(=O)[C@](C)(O)C12CC2` as the molecule, how does the growth read?
Answer: 61.4%

Question: `N#Cc1nc(-c2ccccc2)oc1S(=O)(=O)N1CCN(CCc2ccccn2)CC1` was tested. Which growth did it give?
Answer: 5.71% (active)

Question: For `COc1ccccc1/C=C/C(=O)c1nnn(-c2ccc(C(=O)O)cc2)c1C`, which growth is on record?
Answer: 83.2%

Question: Which growth does the source give for `O=C(N/N=C/c1cc2ccccc2nc1Cl)c1cc(-c2nc3ccccc3[nH]2)nc2ccccc12` here?
Answer: 92%

Question: For `O=C(CN1C(=O)CSC1=O)Nc1ccc(C(=O)/C=C/c2cc3ccccc3nc2Cl)cc1`, which growth is on record?
Answer: 71.9%

Question: With `COc1ccc(/C=C/C(=O)c2nnn(-c3ccc(Br)cc3)c2C)cc1OC` as the molecule, how does the growth read?
Answer: 47.1%

Question: With `O=S(=O)(NCCCNc1nccc(-c2[nH]c(-c3ccccc3)nc2-c2ccc(Cl)c(O)c2)n1)c1cccc2ccccc12` as the molecule, how does the growth read?
Answer: 9.79% (active)

Question: How did the growth turn out when `COc1cc(-c2nn(C(C)(C)C)cc2-c2ccnc(NCCCNS(=O)(=O)c3cccc(F)c3)n2)ccc1Cl` was run?
Answer: 81.9%
